Bioassay records from PubChem BioAssay.
A selection: hits, their analogues and other compounds. The true share with any hit is near 1.6%.
KCNQ2 enhance: KCNQ2 (rat) channel potentiation; CHO-K1 KCNQ2, FluxOR thallium flux fluorescence; stronger effect = higher value; actives 0.54% (n = 310,000); B-score at 10 µM; AID 2239; O88943;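 active = fluorescence ratio B-score at least 3 SD of library B-scores, with initial fluorescence B-score within 3 of them, cut at about 5.3 in these data; same plate scores as AID 2156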;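 note: B-score of peak minus minimum over baseline fluorescence ratio after K+ and Tl+ stimulus; positive B-score means potentiation of KCNQ2 with more thallium influx and brighter signal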
KCNQ2 block: blocks the rat KCNQ2 potassium channel; O88943; CHO-K1 KCNQ2, FluxOR thallium flux, 20 min; stronger effect = lower value; B-score at 10 µM; actives 1.1% (n = 310,000);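 active = fluorescence ratio B-score at most minus 3 library SDs, with starting brightness B-score within 2 library SDs, cut at about -5.5 in these data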
Kir21 conf inh: confirmation of mouse Kir2.1 potassium channel inhibitors; Tl flux remaining, % of negative control (stronger effect = lower value), % at 10 µM; actives 41% (n = 2,300); shares compounds with KCNQ2 enhance; Kir2.1-expressing cells, FluxOR thallium flux fluorescence; stronger effect = lower value; AID 2032;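 active = Primary-screen hit whose thallium flux fell at least 3 control SD below untreated wells in both duplicates, with normal baseline fluorescence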;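 note: 0% = blank wells without stimulus and 100% = stimulated no-compound controls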
Target sequence (P35561 whole entry, looked up): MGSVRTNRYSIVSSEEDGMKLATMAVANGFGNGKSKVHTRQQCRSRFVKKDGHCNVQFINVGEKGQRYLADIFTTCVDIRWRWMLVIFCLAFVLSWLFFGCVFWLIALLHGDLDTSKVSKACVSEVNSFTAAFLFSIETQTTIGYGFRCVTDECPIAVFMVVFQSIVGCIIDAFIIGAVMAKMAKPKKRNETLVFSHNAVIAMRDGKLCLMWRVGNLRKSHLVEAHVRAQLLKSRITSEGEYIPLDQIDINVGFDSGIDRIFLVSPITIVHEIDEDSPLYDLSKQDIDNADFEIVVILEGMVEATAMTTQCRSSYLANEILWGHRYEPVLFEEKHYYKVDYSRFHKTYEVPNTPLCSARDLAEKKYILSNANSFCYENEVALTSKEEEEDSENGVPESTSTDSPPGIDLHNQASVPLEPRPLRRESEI
HEK293 ctr: counter-screen for Kir2.1 inhibitors: effect in parental HEK293 cells; shares compounds with KCNQ2 enhance; FluxOR thallium flux fluorescence; 0% = unstimulated blank wells; FluxOR signal as % of negative control (100 = no effect), % at 10 µM; actives 19% (n = 2,300); AID 2105;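 active = dye signal at least 3 control SD above or below untreated wells in both duplicates, raw fluorescence within 3, either direction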;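 note: percent is based on the flux ratio of peak minus minimum fluorescence over baseline F0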
CHO-K1 Tl ctr: counter-screen for KCNQ2 potentiators: effect in parental CHO-K1 cells; activity increase over 3SD of controls, % at 10 µM; actives 43% (n = 1,200); shares compounds with KCNQ2 enhance; FluxOR thallium flux fluorescence; zero = vehicle mean+3SD, 100% = vehicle-minus-blank window;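 active = signal rise of at least 3 SD above the untreated control mean, in both duplicate wells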;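 note: counter screen of KCNQ2 potentiator hits so any rise reflects channel-independent effects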
KCNQ1 sel pot: selectivity of KCNQ2 potentiators: effect on human KCNQ1; shares compounds with KCNQ2 enhance; CHO KCNQ1 stable, FluxOR thallium flux fluorescence; beyond 3SD, as % of vehicle-control signal; activation over 3SD threshold, % at 10 µM; actives 28% (n = 1,200);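 active = fluorescence ratio rise of at least 3 SD of vehicle wells above their mean, in both replicate wells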;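 note: 0% = vehicle mean plus 3 SD and 100% = vehicle minus unstimulated blank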
KCNQ2 pot conf: rat KCNQ2 channel potentiator confirmation | shares compounds with KCNQ2 enhance | CHO-KCNQ2 cells, FluxOR thallium flux fluorescence | potentiation, less the hit threshold, % at 10 µM | actives 68% (n = 1,200) | AID 2287;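 active = fluorescence ratio rising 3 SD or more over the vehicle control mean in both replicates, plus primary screen hit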;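 note: peak minus minimum thallium fluorescence divided by baseline after K/Tl stimulus; 0% = vehicle mean plus 3 SD and 100% = vehicle minus unstimulated blank difference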
Kir2-1 sel: selectivity of KCNQ2 potentiators: effect on mouse Kir2.1; shares compounds with KCNQ2 enhance; HEK293 Kir2.1, FluxOR thallium flux fluorescence; activity over 3SD threshold, % at 10 µM; actives 2% (n = 1,200);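 active = fluorescence ratio rise of at least 3 SD above the vehicle-control mean, seen in both replicates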;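 note: 0% = vehicle mean plus 3 SD and 100% = vehicle minus no-stimulus blank window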
KCNQ2 W236L pot: potentiates the retigabine-insensitive rat KCNQ2 W236L mutant channel. current increase over 3SD of negative controls (%), stronger effect = higher value, % at 25 µM. actives 10% (n = 940). CHO KCNQ2-W236L, automated patch clamp current. shares compounds with KCNQ2 enhance;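 active = current increase at least 3 SD of the untreated controls above them in both duplicate recordings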
The depositor's hits bear a star; i = inactive; nt = no result given; ! = a repeat was not active.

SMILES	KCNQ2 enhance	KCNQ2 block	Kir21 conf inh	HEK293 ctr	CHO-K1 Tl ctr	KCNQ1 sel pot	KCNQ2 pot conf	Kir2-1 sel	others
OC(CNCCc1ccc(Cl)cc1)COc1cc(Cl)ccc1Cl (configuration not stated)	nt	i	24%*	122%*	nt	nt	nt	nt
CC1=C(C)/C(=N\OS(=O)(=O)c2ccccc2)C=CC1=O	6.9*	i	69%*	i	17*	-17	28*	-64	KCNQ2 W236L pot=57%*
COCCNC(=O)C(c1ccc(F)cc1)N(C(=O)CCC(=O)Nc1ccccn1)c1ccc(C)cc1 (configuration not stated)	0.09	i	nt	nt	nt	nt	nt	nt
COc1ccc(-c2ncccc2OC(=O)C23CC4CC(CC(C4)C2)C3)cc1	nt	i	nt	nt	nt	nt	nt	nt
c1ccc(-c2nc(N3CCNCC3)nc3ccccc23)cc1	nt	i	50%*	i	nt	nt	nt	nt
CCn1c(C(=O)N2CCCC(C(=O)O)C2)cc2sccc21 (configuration not stated)	0.84	i	nt	nt	nt	nt	nt	nt
COc1ccc(/C=C2\SC(=S)NC2=O)cc1OS(=O)(=O)c1ccc(NC(C)=O)cc1	nt	i	nt	nt	nt	nt	nt	nt
COc1ccccc1C(=O)NNC1=C(C(=O)C(F)(F)F)CCC1	3.7	i	nt	nt	nt	nt	nt	nt
C#CC(CO)N(CCN(Cc1ccccc1)C(C#C)CO)Cc1ccccc1 (configuration not stated)	nt	i	62%*	i	nt	nt	nt	nt
Cc1c(C)n(Cc2ccccc2)c2ccc(C(=O)OCCN(C)C)cc12	nt	i	26%*	i	nt	nt	nt	nt
Cc1ccc(C)c(NC(=S)N(Cc2ccco2)C(C)c2cccs2)c1 (configuration not stated)	nt	i	nt	nt	nt	nt	nt	nt
CN(C)C(CNC(=O)CCc1nc2cc(Cl)ccc2n(Cc2ccccc2)c1=O)c1ccccc1 (configuration not stated)	nt	i	74%*	i	nt	nt	nt	nt
Cn1c(SCC(=O)N2c3ccccc3Sc3ccccc32)nc2ccccc21	nt	i	nt	nt	nt	nt	nt	nt
CCCCNC(=S)NC(=O)c1ccc([N+](=O)[O-])cc1	8.8*	i	i	188%*	2.5*	14*	10*	-13	KCNQ2 W236L pot=i
Cc1ccc(Nc2cc(C)nc(NCc3ccccc3)n2)cc1	nt	i	nt	nt	nt	nt	nt	nt
CCCCOc1ccc(CSC(=N)N)cc1Cl	nt	i	28%*	i	nt	nt	nt	nt
CCN(CC(=O)NCc1cccs1)C(=O)C(c1ccccc1)c1ccccc1	1.1	i	nt	nt	nt	nt	nt	nt
Nc1ccc(S(=O)(=O)NC2(C(F)(F)F)NC(=O)N(Cc3ccccc3)C2=O)cc1 (configuration not stated)	0.94	i	nt	nt	nt	nt	nt	nt
CCS(=O)(=O)c1ccc2oc(SCC(=O)NC(C)C3CC4CCC3C4)nc2c1 (configuration not stated)	10*	i	i	i	-17	-14	21*	-37	KCNQ2 W236L pot=i
CC(C)(C)C1CCC(C(=O)OCC(=O)Nc2ccc3[nH]c(=O)[nH]c3c2)CC1 (configuration not stated)	0.72	i	nt	nt	nt	nt	nt	nt
CC(C)Oc1ccc(CNC(=O)CCC(=O)N2CC(C)Sc3ccccc32)cc1 (configuration not stated)	nt	i	nt	nt	nt	nt	nt	nt
CC(C)CC(=O)Nc1ccc(Nc2ccccc2)cc1	1.6	i	nt	nt	nt	nt	nt	nt
O=C(CNS(=O)(=O)c1ccc(Cl)cc1)OCC(=O)N1CCCc2ccccc21	nt	i	nt	nt	nt	nt	nt	nt
COc1cccc(C(=O)NCCS(=O)(=O)NCc2ccco2)c1	nt	i	nt	nt	nt	nt	nt	nt
COc1ccc(C2=NOC(C(=O)Nc3ccc4c(c3)OCCO4)C2)c(OC)c1 (configuration not stated)	nt	i	nt	nt	nt	nt	nt	nt
SMILES	KCNQ2 enhance	KCNQ2 block	Kir21 conf inh	HEK293 ctr	CHO-K1 Tl ctr	KCNQ1 sel pot	KCNQ2 pot conf	Kir2-1 sel	others
O=C(COc1cccc(NC(=O)c2cccc([N+](=O)[O-])c2)c1)c1ccc(Br)cc1	8.9*	i	i	i	3.8*	-14	12*	-32	KCNQ2 W236L pot=i
CCN(C)Cc1c(C(=O)N2CCc3ccccc3C2)nc2ccc(Cl)cn12	nt	i	nt	nt	nt	nt	nt	nt
COc1cccc(CC(=O)Nc2cc(C(F)(F)F)ccc2N2CCCC2)c1	5.4*	i	i	i	-15	-22	-1	-32	KCNQ2 W236L pot=i
CCOC(=O)c1c(NC(=O)Cc2cccs2)sc2c1CCCC2	nt	i	nt	nt	nt	nt	nt	nt
Cc1ccc(C)c(NC(=O)CSc2nc3nc(-c4cccs4)cc(C(F)(F)F)c3c(=O)[nH]2)c1	6.4*	i	i	i	-8	34*	-97	-35
Cc1[nH]c(=O)c(C#N)c(C)c1CCC(=O)NCc1ccc(Cl)cc1	0.34	i	nt	nt	nt	nt	nt	nt
Cc1ccc([N+](=O)[O-])cc1NC(=O)C[n+]1ccccc1	nt	i	nt	nt	nt	nt	nt	nt
Cc1cccc(NC(=S)NC(=O)c2ccco2)c1C	9.9*	i	i	364%*	-10	-2	46*	-28	KCNQ2 W236L pot=i
Cc1cc(C(F)F)n2ncc(C(=O)N3CCc4ccccc4C3)c2n1	0.89	i	nt	nt	nt	nt	nt	nt
NS(=O)(=O)c1ccc(CCNS(=O)(=O)c2ccc3c(c2)NC(=O)CO3)cc1	0.61	i	nt	nt	nt	nt	nt	nt
Cc1cc(C)c(NC(=O)C2C3/C=C\CCCCC32)c(C)c1 (configuration not stated)	12*	i	i	i	-15	-20	56*	-28	KCNQ2 W236L pot=i
COc1cc(Cn2c(=O)c3c(OC)c(C)cnc3n(C)c2=O)cc(OC)c1	nt	i	nt	nt	nt	nt	nt	nt
Cc1ccc(O)c(NC(=O)CCC2CCCCC2)c1	0.28	i	nt	nt	nt	nt	nt	nt
CCCCCCCCCCOC(=O)Cn1c(COc2cccc(C)c2)[n+](C)c2ccccc21	0.86	i	i	i	nt	nt	nt	nt
O=C(Nc1ncc([N+](=O)[O-])s1)c1cccs1	7.7*!	i	i	i	3.5*	-14	-19	-32
C=CCn1c(O)c(N=NC(=S)Nc2ccc(OC)cc2)c2ccccc21	4	i	nt	nt	nt	nt	nt	nt
CCCC(C(=O)NC(C)(C)C)N(CCN1CCOCC1)C(=O)CNS(=O)(=O)c1ccccc1 (configuration not stated)	2.2	i	nt	nt	nt	nt	nt	nt
Cc1ccc(C)c(NS(=O)(=O)c2cc(C(=O)NCCSC3CCCCC3)ccc2C)c1	nt	i	nt	nt	nt	nt	nt	nt
COc1ccc(-c2cc(=O)oc3cc(OCC(=O)NCc4ccccn4)ccc23)cc1	0.98	i	nt	nt	nt	nt	nt	nt
CCc1nc(SCC(=O)Nc2cc(C)on2)c2c(=O)n(C)c(=O)n(C)c2n1	0.93	i	nt	nt	nt	nt	nt	nt
COc1ccc(Nc2ccnc3ccccc23)cc1	2	i	14%*	i	nt	nt	nt	nt
COC(=O)C1(C)NC(c2ccccc2C)C2C(=O)N(c3ccccc3)C(=O)C21 (configuration not stated)	0.15	i	nt	nt	nt	nt	nt	nt
